Results as given in PubChem BioAssay (EPA / NIEHS).
Results filed as inconclusive are left out. Active and inactive are the calls of the source. The calls were made as follows, unless noted: active = hit-call score of the fitted dose curve at least 0.9, where 1 is the maximum; inactive = score below 0.9.

How the values were obtained:
[1] = CCTE_Mundy_HCI_Cortical_Synap_Neur_Matur_NeuriteSpotCountPerNeuron: CCTE's Synaptogenesis and Neurite Maturation Assay in rat cortical cells for Neurite Spot Count per Neuron Count, Mundy Lab (AID 2284215)
Summary of the method: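 Developing rat cortical neurons, with glia suppressed by AraC, are exposed to chemicals from DIV 7 to DIV 12. Automated fluorescence imaging of MAP2-labelled neurites and synaptophysin puncta yields a count per neuron, normalised against DMSO wells.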

[2] = CCTE_Mundy_HCI_Cortical_Synap_Neur_Matur_SynapseCount: CCTE's Synaptogenesis and Neurite Maturation Assay in rat cortical cells for Synapse Count, Mundy Lab (AID 2284218)
Summary of the method: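 Primary rat cortical culture; AraC DIV 5 to arrest glia; compound + media change DIV 7; terminated DIV 12. PFA/Hoechst fix, anti-MAP2 + anti-synaptophysin immunostain; HCI synapse count/neuron; DMSO = baseline.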

[3] = CCTE_Mundy_HCI_Cortical_Synap_Neur_Matur_NeuriteCount: CCTE's Synaptogenesis and Neurite Maturation Assay in rat cortical cells for Neurite Count, Mundy Lab (AID 2284222);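 also: exposure from day 7 to day 12 in vitro with readout at day 12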
Summary of the method: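 Primary rat cortical cells were plated, treated with AraC at DIV 5, then exposed to chemicals from DIV 7 through DIV 12. After fixation and immunostaining for MAP2 and synaptophysin, imaging quantified neurites, with DMSO as the negative control.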

[4] = CCTE_Mundy_HCI_Cortical_Synap_Neur_Matur_CellBodySpotCount: CCTE's Synaptogenesis and Neurite Maturation Assay in rat cortical cells for Cell Body Spot Count, Mundy Lab (AID 2284223)
Summary of the method: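 Chemicals were applied to AraC-treated rat primary cortical cells at DIV 7 and measured at DIV 12. Fixed cells were labelled for MAP2, synaptophysin and nuclei, and high-content imaging gave cell body synaptophysin spot counts per neuron relative to DMSO.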

[5] = UKN2_HCS_IMR90_cell_viability: Viability Assessment in the University of Konstanz (UKN) Leist Lab Neural Crest Cell Migration Assay in human induced IMR90 Pluripotent Stem Cells (UKN2) (AID 2284233);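 also: viability of neural crest cells differentiated from IMR90 iPSC measured by calcein-AM fluorescence imaging; cells exposed to compound for 24 h after a 24 h migration phase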
Summary of the method: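 Neural crest cells derived from IMR90 iPSC migrate into a stopper-free zone for 24 h in EGF/FGF medium, then are exposed to compound for 24 h. Viability assessed by calcein-AM and Hoechst staining with high-content imaging, fitted bidirectionally versus DMSO.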

[6] = CCTE_Mundy_HCI_Cortical_NOG_NeuronCount: CCTE's Neurite Outgrowth Assay in rat cortical cells for Neuron Count, Mundy Lab (AID 2284236; active = hit-call score of the fitted dose curve at least 0.9, where 1 is the maximum;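 also: neurons counted by imaging betaIII-tubulin and Hoechst stained cortical cells; cells exposed to compound for about 48 hours before fixation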)
Summary of the method: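 Read-out: neuron number by high-content imaging of betaIII-tubulin (Alexa Fluor-488) and Hoechst-labelled rat primary cortical cells.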

[7] = CCTE_Mundy_HCI_Cortical_NOG_BPCount: CCTE's Neurite Outgrowth Assay in rat cortical cells for Branch Point Count, Mundy Lab (AID 2284237)
Summary of the method: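 Measured 50.33 h after dosing, this morphology endpoint uses rat primary cortical cultures labelled for betaIII-tubulin. Branch points are quantified by high-content imaging, with DMSO as negative control and baseline.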

[8] = CCTE_Mundy_HCI_hNP1_Casp3_7: CCTE's Caspase-Glo 3/7 Assay in human neuroprogenitor cells for Apoptosis, Mundy Lab (AID 2284240)
Summary of the method: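 Luminescent caspase-3/7 readout, 26.5 h post-dose, in human neural progenitor cells from WA09 embryonic stem cells. Cells grew 40–44 h at 37 °C, 5% CO2 before chemical addition. Activity analysed as signal increase over DMSO baseline.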

[9] = CCTE_Mundy_HCI_hNP1_CellTiter: CCTE's Cell Titer-Glo 2 Assay in human neuroprogenitor cells for Viability, Mundy Lab (AID 2284241; active = hit-call score of the fitted dose curve at least 0.9, where 1 is the maximum)
Summary of the method: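 Viability read as luminescent ATP content (CellTiter-Glo, 30 min room temperature) twenty-four hours after dosing, relative to DMSO. Cells: WA09-derived hNP1 neuroprogenitors on poly-L-ornithine/laminin, plated 40 to 44 hours before chemical.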

[10] = CCTE_Mundy_HCI_Cortical_Synap_Neur_Matur_NeuronCount: CCTE's Synaptogenesis and Neurite Maturation Assay in rat cortical cells for Neuron Count, Mundy Lab (AID 2284242; active = hit-call score of the fitted dose curve at least 0.9, where 1 is the maximum)
Summary of the method: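 Neuron number was scored by automated high-content imaging of Hoechst- and MAP2-labelled rat primary cortical cells. Glial growth was arrested with AraC at DIV 5, compounds were applied from DIV 7, and cultures ended at DIV 12.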

[11] = IUF_NPC2c_oligodendrocyte_migration_120hr: Leibniz Research Institute for Environmental Medicine (IUF) 120-hour Neural Progenitor Cell Migration Assay for Oligodendrocyte Migration (NPC2c) (AID 2284297);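 also: O4-positive oligodendrocyte migration distance divided by radial glia migration distance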
Summary of the method: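 Using fetal brain neural progenitor spheres differentiating in N2 medium at 37C, compounds were present for 120 h. Oligodendrocyte migration distance, normalized to radial glia migration, was measured from imaged O4 staining.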

[12] = IUF_NPC2a_radial_glia_migration_120hr: Leibniz Research Institute for Environmental Medicine (IUF) 120-hour Neural Progenitor Cell Migration Assay for Radial Glia Migration (NPC2a) (AID 2284298)
Summary of the method: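 Exposure of 0.3 mm primary hNPC spheres runs day 0 to 120 h with a half-volume medium change at day 3. Fixed cells get Hoechst staining; high-content analysis of nuclear positions yields radial glia migration distance per well, compared against DMSO controls.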

[13] = IUF_NPC2a_radial_glia_migration_72hr: Leibniz Research Institute for Environmental Medicine (IUF) 72-hour Neural Progenitor Cell Migration Assay for Radial Glia Migration (NPC2a) (AID 2284299)
Summary of the method: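 Primary hNPC spheres, fetal brain GW 16-19, on PDL/laminin; DMEM/F12 3:1 + 1% N2. Compound dosed day 0, 7 conc. + SC, half-medium refresh day 3. 72 h brightfield, migration distance core-to-front (um), 4 directions averaged.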

[14] = IUF_NPC2b_neuronal_migration_120hr: Leibniz Research Institute for Environmental Medicine (IUF) 120-hour Neural Progenitor Cell Migration Assay for Neuron Migration (NPC2b) (AID 2284300)
Summary of the method: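 Fetal human NPC spheres migrate on PDL/laminin during 120 h compound treatment; neuronal migration distance, glia-normalized, scored versus DMSO control.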

[15] = IUF_NPC3_neuronal_differentiation_120hr: Leibniz Research Institute for Environmental Medicine (IUF) 120-hour Neuronal Differentiation Assay (NPC3) (AID 2284301)
Summary of the method: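 Human fetal (GW 16-19) neural progenitor spheres (0.3 mm) plated on poly-D-lysine/laminin in N2 differentiation medium, exposed 120 h at 37C with half-medium renewal day 3; 7 concentrations. TUBB3+ cells as % of Hoechst nuclei, CNN-identified; DMSO baseline.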

[16] = IUF_NPC4_neurite_length_120hr: Leibniz Research Institute for Environmental Medicine (IUF) 120-hour Neuronal Morphology Assay for Neurite Length (NPC4) (AID 2284302)
Summary of the method: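 Human fetal neural progenitor spheres (0.3 mm) plated on poly-D-lysine/laminin in N2 differentiation medium, exposed from day 0 for 120 h with half-medium refresh at day 3, 37C. Mean neurite length (um) of TUBB3-positive neurons from skeletonized immunostaining images; DMSO ≤0.1%.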

[17] = IUF_NPC4_neurite_area_120hr: Leibniz Research Institute for Environmental Medicine (IUF) 120-hour Neuronal Morphology Assay for Neurite Area (NPC4) (AID 2284305; active = hit-call score of the fitted dose curve at least 0.9, where 1 is the maximum)
Summary of the method: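 Human fetal neural progenitor spheres (0.3 mm) plated on poly-D-lysine/laminin in N2 differentiation medium, exposed 120 h (7 concentrations, DMSO ≤0.1%, half-medium refresh day 3). Fixed, TUBB3 immunostained; mean neurite area per neuron by Omnisphero skeletonization.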

[18] = IUF_NPC2-5_cytotoxicity_72hr: Cytotoxicity Assessment at 72 hours in the Leibniz Research Institute for Environmental Medicine (IUF) Neural Progenitor Cell Migration and Differentiation Assay for Cytotoxicity (NPC2-5) (AID 2284306; active = hit-call score of the fitted dose curve at least 0.9, where 1 is the maximum;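 also: LDH release into supernatant measured by resorufin fluorescence marking membrane damage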)
Summary of the method: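 Human fetal primary neural progenitor spheres (0.3 mm) plated on poly-D-lysine/laminin in N2 differentiation medium, exposed from day 0 at 37C. LDH-dependent resazurin-to-resorufin fluorescence in supernatant at 72 h; 7 concentrations, DMSO at most 0.1%.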

[19] = IUF_NPC2-5_cell_number_120hr: Cell Number Assessment at 120 hours in the Leibniz Research Institute for Environmental Medicine (IUF) Neural Progenitor Cell Migration and Differentiation Assay (NPC2-5) (AID 2284308);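 also: count of Hoechst-stained nuclei in migration zone around plated human neural progenitor spheres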
Summary of the method: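 Seven-point serial dilutions plus solvent control were applied to plated 0.3 mm hNPC spheres at differentiation start, with medium half-replaced at day 3. Nuclei positive for Hoechst in the migration zone were enumerated at 120 h.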

[20] = IUF_NPC2-5_viability_120hr: Viability Assessment at 120 hours in the Leibniz Research Institute for Environmental Medicine (IUF) Neural Progenitor Cell Migration and Differentiation Assay (NPC2-5) (AID 2284312)
Summary of the method: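 Human fetal neural progenitor spheres (0.3 mm) plated on poly-D-lysine/laminin in N2 differentiation medium, exposed 120 h with half-medium refresh at day 3. Viability by alamar blue resazurin fluorescence; 7 concentrations, DMSO max 0.1%.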

[21] = CCTE_Mundy_HCI_iCellGluta_NOG_NeuriteLength: CCTE's Neurite Outgrowth Assay in iCellGluta cells for Neurite Length, Mundy Lab (AID 2284318; active = hit-call score of the fitted dose curve at least 0.9, where 1 is the maximum)
Summary of the method: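 Automated high-content imaging of betaIII-tubulin (Alexa Fluor-488) and Hoechst-stained cells gave neurite length, normalized to the DMSO baseline.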

[22] = IUF_NPC1_cytotoxicity_72hr: Cytotoxicity Assessment at 72 hours in the Leibniz Research Institute for Environmental Medicine (IUF) Neural Progenitor Cell Proliferation Assay (NPC1) (AID 2284332; active = hit-call score of the fitted dose curve at least 0.9, where 1 is the maximum;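 also: rising LDH signal means more cytotoxicity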)
Summary of the method: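 Spheres of primary human neural progenitors are plated one per well on day 0 in growth-factor medium and dosed at once. After three days at 37C, supernatant LDH is measured fluorimetrically via resazurin reduction.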

[23] = CCTE_Mundy_HCI_iCellGluta_NOG_NeuronCount: CCTE's Neurite Outgrowth Assay in iCellGluta cells for Neuron Count, Mundy Lab (AID 2284340; active = hit-call score of the fitted dose curve at least 0.9, where 1 is the maximum;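 also: cells fixed about 48 h after compound addition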)
Summary of the method: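 Neuron count read by automated high-content imaging of Hoechst 33342 and betaIII-tubulin/Alexa Fluor-488 labelling in human iPSC glutamatergic neurons. Activity fitted relative to DMSO.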

[24] = CCTE_Mundy_HCI_iCellGluta_NOG_NeuriteCount: CCTE's Neurite Outgrowth Assay in iCellGluta cells for Neurite Count, Mundy Lab (AID 2284342; active = hit-call score of the fitted dose curve at least 0.9, where 1 is the maximum;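 also: chemical exposure about 48 hours starting 2 hours after plating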)

Measured: outcome

Cc1[nH]n(C)c(=O)c1C(=O)c1ccc(C(F)(F)F)cc1S(C)(=O)=O
inactive: all assays above
